The source made the active and inactive calls. Unless noted, no rule for the calls is given here.
Experiments:
[1] = test system: XIP peptide (Xip251-270) binding; assay: XIP fragment 251-270 binding compounds – biochemical, small-molecule microarray, fluorescence 635/667 nm, 0.1 µg/mL protein, primary screen (AID 1182); conditions: fluorescent protein binding, 635 nm, higher = more signal, called active from +8 up or from −8 down
[2] = test system: XIP peptide (Xip251-270); assay: compounds binding XIP fragment 251-270 – biochemical, small-molecule microarray, fluorescence 635/667 nm, 0.5 µg/mL protein, primary screen (AID 1183); conditions: fluorescence 635 nm, higher = more signal
[3] = blood-stage malaria parasite viability loss – strain 3D7, DAPI fluorescence, 100 nL, primary screen (AID 1184);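 also: parasites grown inside human red blood cells in medium with human serum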; conditions: P. falciparum 3D7 growth, 3 d, higher = more signal
[4] = molecular target: Homeobox protein Hox-A13 (Mus musculus) (UniProt Q62424); assay: disruptors of Hoxa13 oligonucleotide interaction – biochemical, fluorescence polarization, labeled oligonucleotide, primary screen (AID 1185); conditions: Hoxa13:DNA binding, 15 min, higher = more signal, called active from +8 up or from −8 down
[5] = blockers of DNA damage checkpoint Chk1 activation – imaging, HeLa, hydroxyurea, phospho-Chk1 antibody, percent positive cells, primary screen (AID 1186); conditions: hydroxyurea-induced phospho-Chk1 immunofluorescence imaging, higher = more signal
[6] = blockers of DNA damage checkpoint Chk1 activation – imaging, HeLa, hydroxyurea, phospho-Chk1 nuclear intensity, primary screen (AID 1187); conditions: hydroxyurea-induced phospho-Chk1 immunofluorescence imaging, higher = more signal

Sequence of Homeobox protein Hox-A13 (Mus musculus) (Q62424 whole entry, looked up): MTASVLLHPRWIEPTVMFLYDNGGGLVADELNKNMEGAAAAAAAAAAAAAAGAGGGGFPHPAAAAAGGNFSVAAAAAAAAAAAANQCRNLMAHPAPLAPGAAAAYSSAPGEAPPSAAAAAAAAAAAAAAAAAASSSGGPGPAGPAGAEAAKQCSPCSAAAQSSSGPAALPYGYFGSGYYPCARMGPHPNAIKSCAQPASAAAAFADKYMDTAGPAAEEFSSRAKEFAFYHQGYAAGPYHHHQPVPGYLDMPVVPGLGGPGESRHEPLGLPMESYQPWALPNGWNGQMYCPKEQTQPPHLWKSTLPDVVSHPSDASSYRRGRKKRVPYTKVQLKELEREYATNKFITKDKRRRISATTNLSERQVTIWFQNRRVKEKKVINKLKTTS

Row | Structure (SMILES) | composite z-score [1] | composite z-score [2] | z-score [3] | z-score [4] | z-score [5] | z-score [6]
1 | Cc1cc(C)cc(N2C(=O)CSC2c2cccc([N+](=O)[O-])c2)c1 (configuration not stated) | 0.397 (inactive) | 0.521 | -0.0855 | 0.0457 (inactive) | -0.251 (inactive) | -0.335 (inactive)
2 | O=C1O[C@H](c2ccccc2)[C@H](c2ccccc2)N2[C@H]1[C@@H](C(=O)Nc1nc3ccccc3s1)[C@]1(C(=O)Nc3ccccc31)[C@H]2c1ccc(OCCO)cc1 | -0.434 (inactive) | 0.652 | -1.33 | 1.24 (inactive) | 0.0458 (inactive) | -0.0249 (inactive)
3 | CN1C(=O)C2C=CC(C(O)c3cccc4ccccc34)N(N3CCCCC3)C2C1=O (configuration not stated) | 0.356 (inactive) | 0.749 | 0.83 | -4.64 (inactive) | 0.906 (inactive) | 0.271 (inactive)
4 | CCOC(=O)C1CCCCN1 (configuration not stated) | -0.679 (inactive) | -0.0839 | 1.57 | 0.65 (inactive) | 0.0889 (inactive) | 0.0121 (inactive)
5 | C=CCC(OC(C)=O)[C@@H]1[C@@H](N(Cc2ccc(-c3ccccc3)cc2)C(=O)Cc2ccc(F)cc2)c2cc(OCCCO)ccc2N1C(=O)Cc1ccc(OC)cc1 (some centres not stated) | 0.0187 (inactive) | -0.308 | -0.939 | -2.3 (inactive) | -0.245 (inactive) | -0.23 (inactive)
6 | CN(C)C(=O)C1N=C(c2ccc(OCCCO)cc2)N(c2ccccc2)O1 (configuration not stated) | 0.94 (inactive) | 0.62 | 0.639 | -1.46 (inactive) | -0.823 (inactive) | -0.846 (inactive)
7 | COCCOC(=O)N1C(=O)[C@@]2(c3cc(C#CCC(C(=O)OC)C(=O)OC)ccc31)[C@H](C(=O)N1CCc3cc(OC)c(OC)cc3C1)[C@H]1C(=O)O[C@H](c3ccccc3)[C@H](c3ccccc3)N1[C@@H]2c1ccc(OCCO)cc1 | 0.655 (inactive) | 0.749 | -2.1 | 3.49 (inactive) | -0.0997 (inactive) | 0.159 (inactive)
8 | C[C@H]1NC(=O)[C@@]23C(=O)N[C@@H](Cc4ccccc4)C2[C@H](C)[C@@]2(C)O[C@H]2C3/C=C/C/C=C\CNC(=O)[C@H](Cc2ccccc2)NC1=O (some centres not stated) | 0.0017 (inactive) | 0.424 | -1.4 | -7.15 (inactive) | 0.116 (inactive) | 0.368 (inactive)
9 | O=C1N(Cc2ccccc2)Cc2ccccc2[C@@H]2OC(c3ccc(OCCCO)cc3)=N[C@]12CCS(=O)(=O)c1ccccc1 | 0.0667 (inactive) | 0.736 | -2.17 | 0.722 (inactive) | -0.0608 (inactive) | 0.268 (inactive)
10 | COCCOC(=O)N1C(=O)[C@@]2(c3cc(C#Cc4ccc(OC)cc4)ccc31)[C@H](c1ccc(O)cc1)N1[C@H](c3ccccc3)[C@H](c3ccccc3)OC(=O)[C@H]1[C@@H]2C(=O)N1CCCCCCC1 | 0.711 (inactive) | 0.436 | -1.55 | 1.36 (inactive) | -0.0871 (inactive) | -0.171 (inactive)
11 | CCC[C@@H]1C[C@@]1(CCC)[C@@H](NC(=O)OCc1ccccc1)c1ccc(-c2ccccc2)cc1 | -0.384 (inactive) | -0.237 | -0.54 | -3.15 (inactive) | 0.977 (inactive) | 0.198 (inactive)
12 | Cc1ccc(S[C@]2(C(=O)O)CC(=O)N(C3Cc4ccccc4C3)[C@@H]2c2ccc(CO)cc2)cc1 | 1.36 (inactive) | -0.669 | 1.58 | -3.97 (inactive) | 0.172 (inactive) | 0.129 (inactive)
13 | CC(=O)c1ccc(C(O)C2C=CC3C(=O)N(c4ccccc4)C(=O)C3N2Nc2ccc(C#N)cc2)cc1 (configuration not stated) | -0.305 (inactive) | 0.441 | 0.981 | -4.75 (inactive) | 0.293 (inactive) | -0.211 (inactive)
14 | C=C[C@@H](OC)[C@H](OC(=O)Nc1ccc(SC)cc1)c1ccc(O)c(F)c1 | 0.313 (inactive) | 0.0562 | -0.386 | -4.2 (inactive) | -0.337 (inactive) | -0.23 (inactive)
15 | CCC(CC)C(O)C1C=CC2C(=O)N(c3ccccc3)C(=O)C2N1Nc1ccc(C(C)C)cc1 (configuration not stated) | 0.0969 (inactive) | 0.586 | -0.615 | -3.2 (inactive) | -0.681 (inactive) | -0.765 (inactive)
16 | CCCCC(=C=CC[C@@H](O)c1ccccc1OCCO)C[C@@H](O)COCc1ccccc1 | -0.175 (inactive) | 0.868 | -1.67 | -4.72 (inactive) | 0.193 (inactive) | 1.06 (inactive)
17 | COC(=O)c1c2oc(c1C(=O)OC)C(=O)N(C)Cc1cn(nn1)C[C@H](Cc1ccccc1)NC(=O)N[C@H](CO)CC2 | 0.15 (inactive) | -0.374 | -0.38 | -1.66 (inactive) | 0.453 (inactive) | 0.723 (inactive)
18 | COCCOC(=O)N1C(=O)[C@@]2(c3cc(C#CCNC(N)=O)ccc31)[C@H](C(=O)N1CCc3cc(OC)c(OC)cc3C1)[C@H]1C(=O)O[C@H](c3ccccc3)[C@H](c3ccccc3)N1[C@@H]2c1ccccc1OCCO | 1.53 (inactive) | 0.498 | -2.2 | 0.577 (inactive) | 0.0782 (inactive) | 0.147 (inactive)
19 | O=C1O[C@@H](c2ccccc2)[C@@H](c2ccccc2)N2[C@@H](c3ccc(O)cc3)[C@]3(C(=O)Nc4ccc(C#CC5(O)CCCCCC5)cc43)[C@@H](C(=O)NC[C@H](O)c3ccccc3)[C@H]12 | 0.0382 (inactive) | 0.691 | -0.627 | -3.55 (inactive) | 0.206 (inactive) | 0.345 (inactive)
20 | CCOC(=O)C[C@H]1[C@H](OC(=O)Cc2ccc3c(c2)OCO3)[C@@H](NC(=O)CC(C)C)c2cc(OCCCO)ccc2N1C(=O)Cc1ccc(OC)cc1 | -0.107 (inactive) | -0.311 | 0.0373 | -3.35 (inactive) | -0.839 (inactive) | -0.401 (inactive)
21 | COCCOC(=O)N1C(=O)[C@@]2(c3cc(C#CCCO)ccc31)[C@H](C(=O)Nc1nc3ccccc3s1)[C@H]1C(=O)O[C@H](c3ccccc3)[C@H](c3ccccc3)N1[C@@H]2c1ccccc1OCCO | 0.0261 (inactive) | 0.73 | -1.68 | 2.62 (inactive) | 0.225 (inactive) | 0.416 (inactive)
22 | NC(=O)N1C(=O)C2C(C1=O)C1C=C(CCCO)C2C(c2cccs2)N1Cc1cccc(OC(F)(F)F)c1 (configuration not stated) | 1.07 (inactive) | 0.577 | 0.379 | -6.01 (inactive) | -0.356 (inactive) | -0.334 (inactive)
23 | COCCOC(=O)N1C(=O)[C@@]2(c3cc(C#CC4=CCCCC4)ccc31)[C@H](C(N)=O)[C@H]1C(=O)O[C@H](c3ccccc3)[C@H](c3ccccc3)N1[C@@H]2c1ccccc1OCCO | 0.859 (inactive) | 0.823 | -2.03 | -1.26 (inactive) | -0.176 (inactive) | -0.46 (inactive)
24 | O=C1O[C@H](c2ccccc2)[C@H](c2ccccc2)N2[C@H]1[C@@H](C(=O)Nc1nc3ccccc3s1)[C@]1(C(=O)Nc3ccc(C#CCCO)cc31)[C@H]2c1ccc(O)cc1 | 0.25 (inactive) | 0.625 | 0.902 | -1.02 (inactive) | -0.334 (inactive) | -0.376 (inactive)
25 | Cc1ccc(S[C@]2(C(=O)NCC(F)(F)F)CC(=O)N(Cc3ccccc3C(F)(F)F)[C@@H]2c2ccc(CO)cc2I)cc1 | -0.485 (inactive) | -0.0347 | -0.115 | -2.45 (inactive) | 0.504 (inactive) | 1.27 (inactive)
26 | COCCCNC(=O)[C@@]1(Cc2ccccc2N=[N+]=[N-])COC(c2ccc(OCCCO)cc2)=N1 | 1 (inactive) | 0.626 | -2.06 | -5.18 (inactive) | -0.0232 (inactive) | -0.101 (inactive)
27 | CC(=O)NCCCC[C@@H]1NC(=O)[C@H]2C[C@@H](C(=O)NCCCC[N+](C)(C)C)[C@@H](c3cccc(OCCO)c3)N2C1=O | 2.02 (inactive) | 0.823 | -0.207 | -1.96 (inactive) | 0.0751 (inactive) | 0.341 (inactive)

Source: PubChem BioAssay
